Experimental data: PubChem BioAssay
Results with a measured potency or affinity are listed apart. Records with an inconclusive call do not appear. Calls of active or inactive are those of the source.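 The calls were made as follows, unless noted: active = a fitted half-maximal concentration no higher than twice the top valid tested dose, with signal falling as cells die; inconclusive = flat curve between -70% and -30%, or poor fit; inactive = the rest, including signal rising instead of falling.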

What was measured:
[1] = fungal growth arrest, C. neoformans – Alamar Blue, cherry-picks, dose response (AID 686998;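 active = falling signal with fitted half-maximal potency no higher than twice the top valid tested dose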)
[2] = C. neoformans lysis by adenylate kinase leakage – AK release luminescence, cherry-picks, dose response (AID 687000;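 active = fitted dose curve reaches 40% lysis signal rise at or below the highest valid concentration tested for that sample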;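 also: luminescent detection of adenylate kinase leaking from lysed yeast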)
[3] = viability loss in HepG2 hepatoma cells – cell-based, cherry-picks, set 2, cytotoxicity control, dose response (AID 687002;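 active = a dose-response fit showing signal loss, with half-maximal concentration no higher than twice the top tested dose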)
[4] = viability loss in HeLa cells – cell-based, ATP luminescence, cherry-pick samples, cytotoxicity control, dose response (AID 687004)

Measured: outcome

CO[C@H]1CN(C)C(=O)c2cc(NC(=O)c3ccccc3F)ccc2OC[C@H](C)N(C(C)=O)C[C@H]1C
inactive: [1] | [2] | [3] | [4]

Cc1noc(C)c1NC(=O)N(C)C[C@H]1Oc2ccc(NS(=O)(=O)c3cn(C)cn3)cc2CC(=O)N([C@H](C)CO)C[C@H]1C
inactive: [1] | [2] | [3] | [4]

C[C@H](CO)N1C[C@H](C)[C@H](CN(C)CC2CCCCC2)Oc2ccc(NC(=O)Nc3ccc4c(c3)OCO4)cc2C1=O
inactive: [1] | [2] | [3] | [4]

COc1ccc(CN(C)C[C@@H]2OCCCC[C@H](C)Oc3ccc(N(C)C)cc3C(=O)N([C@H](C)CO)C[C@@H]2C)cc1
inactive: [1] | [2] | [3] | [4]

C[C@@H]1CN([C@@H](C)CO)C(=O)c2cc(NC(=O)Nc3ccc(F)cc3)ccc2O[C@@H](C)CCCCO[C@H]1CN(C)S(=O)(=O)c1ccccc1
inactive: [1] | [2] | [3] | [4]

CCCNC(=O)C[C@@H]1CC[C@@H]2[C@@H](COc3ccc(NC(=O)CCC)cc3C(=O)N2C)O1
inactive: [1] | [2] | [3] | [4]

Cc1cccc(NC(=O)C2NC(=O)CC2c2ccccc2)c1C (centres undefined)
inactive: [1] | [2] | [3] | [4]

C[C@H](CO)N1C[C@H](C)[C@H](CN(C)S(=O)(=O)c2ccc(F)cc2)Oc2ccc(NS(=O)(=O)c3ccc(Cl)cc3)cc2C1=O
inactive: [1] | [2] | [3] | [4]

C[C@@H]1CCCCO[C@@H](CN(C)Cc2ccncc2)[C@@H](C)CN([C@H](C)CO)C(=O)c2cc(NC(=O)c3ccncc3)ccc2O1
inactive: [1] | [2] | [3] | [4]

COc1ccccc1C#Cc1ccc2c(c1)O[C@@H](CN(C)C(C)=O)[C@@H](C)CN([C@H](C)CO)S2(=O)=O
inactive: [1] | [2] | [3] | [4]

CNC(=O)C[C@H]1CC[C@H]2[C@H](COc3ccc(NC(=O)c4cc(C)on4)cc3C(=O)N2C)O1
inactive: [1] | [2] | [3] | [4]
